Experimental data published in PubChem BioAssay AID720597 (Broad Institute, 2013).
Entries with a potency or affinity are not part of this list. The source made the active and inactive calls.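 Rule for the calls: active = fitted half-maximal dose no more than twice the top valid tested dose, for compounds that lower signal; inconclusive = fit invalid, or curve flat with activity between -70 and -30; inactive = potency past limit, curve flat within ±30, or signal increasing.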

target: NAD-dependent protein deacylase sirtuin-5, mitochondrial (Homo sapiens) (UniProt Q9NXA8); test: SIRT5 deacylase inhibitors, dose response, biochemical, fluorescence imaging, cherry-pick, set 6 (AID 720597); details: Purified SirT5, succinyl-peptide-AMC/trypsin fluorescence; series mostly up to 15 µM; activity change, negative = inhibition: at the top concentration;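 note: lower AMC signal can also come from blocking the trypsin step; 0% = median of neutral control wells and -100% = median of positive control wells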
Sequence (Q9NXA8 whole entry, looked up): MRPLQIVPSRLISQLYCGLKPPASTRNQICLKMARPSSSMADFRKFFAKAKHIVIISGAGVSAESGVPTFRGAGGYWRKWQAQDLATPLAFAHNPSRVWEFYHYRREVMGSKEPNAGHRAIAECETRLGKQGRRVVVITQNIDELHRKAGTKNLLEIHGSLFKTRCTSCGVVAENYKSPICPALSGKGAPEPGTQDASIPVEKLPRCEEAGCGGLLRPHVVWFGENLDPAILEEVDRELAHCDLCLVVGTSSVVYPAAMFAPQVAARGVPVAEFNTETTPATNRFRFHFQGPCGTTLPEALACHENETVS

Activity change, negative = inhibition, inactive:
CCCNC(=O)N1CC2(C1)[C@H](c1ccccc1)[C@H](CO)N2Cc1cccc(F)c1 -7.43%
COc1ccc(-c2ccc([C@@H]3[C@H]4CN(C(=O)Cc5ccccn5)CC(=O)N4[C@H]3CO)cc2)cc1 -14.6%
C[C@H](CO)N1C[C@H](C)[C@@H](CN(C)C(=O)NC2CCCCC2)Oc2cc(C#Cc3ccc(F)cc3)ccc2S1(=O)=O -9.23%
C[C@@H]1CN([C@@H](C)CO)S(=O)(=O)c2ccc(C#C[C@@H](C)O)cc2O[C@@H]1CN(C)Cc1ccc(-c2ccccc2)cc1 24.3%
C[C@@H]1CCCCO[C@H](CN(C)C(=O)Nc2ccc(C(F)(F)F)cc2)[C@H](C)CN([C@H](C)CO)C(=O)c2cc(NS(=O)(=O)c3ccc(Cl)cc3)ccc2O1 -24.1%
C[C@@H]1CCCCO[C@H](CN(C)S(=O)(=O)c2ccc(Cl)cc2)[C@H](C)CN([C@@H](C)CO)C(=O)c2cc(NS(=O)(=O)c3ccc(F)cc3)ccc2O1 -1.53%
COc1ccc(S(=O)(=O)Nc2ccc3c(c2)C(=O)N([C@H](C)CO)C[C@@H](C)[C@@H](CN(C)Cc2ccc(Oc4ccccc4)cc2)O3)cc1 4.75%
COc1cccc(NC(=O)N2CC(=O)N3[C@@H](CO)[C@H](c4ccc(C#CCC5CCCC5)cc4)[C@@H]3C2)c1 33%
CC1c2nc3ccccc3n2C(CC(=O)NCc2ccc(Cl)cc2)C(=O)N1Cc1ccccc1 (centres undefined) 14.9% [at 16 µM]
COc1ccc(S(=O)(=O)N(C)C[C@@H]2OCCCC[C@H](C)Oc3ccc(NS(=O)(=O)c4ccc(Cl)cc4)cc3C(=O)N([C@@H](C)CO)C[C@H]2C)cc1 -14.2%
C[C@H]1CCCCO[C@H](CN(C)Cc2ccc(C(F)(F)F)cc2)[C@@H](C)CN([C@@H](C)CO)C(=O)c2cc(NS(=O)(=O)c3ccccc3)ccc2O1 0.872%
COc1ccc(C#Cc2ccc([C@H]3[C@@H](CO)N4C(=O)CN(C(=O)c5cccnc5)C[C@@H]34)cc2)cc1 7.65%
C[C@H]1CN([C@@H](C)CO)C(=O)Cc2cc(NS(=O)(=O)c3ccccc3)ccc2O[C@H]1CN(C)Cc1ccc(C(=O)Nc2ccccc2N)cc1 -11.8%
COc1cccc(S(=O)(=O)N(C)C[C@@H]2Oc3cc(C4=CCCC4)ccc3S(=O)(=O)N([C@H](C)CO)C[C@H]2C)c1 1.6%
COCC#Cc1cnc2c(c1)C(=O)N([C@@H](C)CO)C[C@@H](C)[C@@H](CN(C)C(=O)c1ccc(F)cc1)O2 -7.36%
O=C(CN1CCOCC1)N1CCCCN2[C@H](C1)[C@H](c1ccc(-c3ccccc3)cc1)[C@@H]2CO -9.5%
C[C@H](CO)N1C[C@H](C)[C@@H](CN(C)Cc2ccccc2F)Oc2cc(C#CC3CC3)ccc2S1(=O)=O 29.7%
C[C@H]1CN([C@@H](C)CO)C(=O)c2c(c3ccccc3n2C)-c2ccccc2CO[C@H]1CN(C)Cc1ccccc1 11.1%
C[C@@H]1CCCCO[C@@H](CN(C)Cc2ccc(C(F)(F)F)cc2)[C@H](C)CN([C@@H](C)CO)C(=O)c2cc(NS(=O)(=O)c3cccs3)ccc2O1 -23.6%
O=C(C[C@H]1C[C@@H]2c3cc(NC(=O)Nc4ccc(C(F)(F)F)cc4)ccc3O[C@@H]2[C@@H](CO)O1)NCc1ccc2c(c1)OCO2 -19.6%
COCC(=O)N1C[C@@H](C)[C@@H](OC)CN(C)C(=O)c2cc(NC(=O)c3cc(C)on3)ccc2OC[C@H]1C -15.1%
O=C(NCC[C@H]1CC[C@H](NC(=O)C2CC2)[C@@H](CO)O1)c1cc(Cl)cc(Cl)c1 29%
O=C(C[C@H]1CC[C@@H](NS(=O)(=O)c2ccccc2)[C@@H](CO)O1)NCc1ccncn1 27.1%
C[C@H]1CCCCO[C@H](CN(C)S(=O)(=O)c2ccc(Cl)cc2)[C@@H](C)CN([C@@H](C)CO)C(=O)c2cc(NS(=O)(=O)c3ccc(F)cc3)ccc2O1 -3.99%
C[C@@H]1CN([C@@H](C)CO)C(=O)Cc2cc(NC(=O)Nc3ccccc3)ccc2O[C@H]1CN(C)S(=O)(=O)c1ccc(F)cc1 -30.5%
COc1ccc(S(=O)(=O)N(C)C[C@@H]2OCCCC[C@@H](C)Oc3ccc(NS(=O)(=O)c4ccc(F)cc4)cc3C(=O)N([C@@H](C)CO)C[C@H]2C)cc1 -22.5%
O=C(NC1CCCC1)N1CCCCN2[C@H](C1)[C@H](c1ccc(/C=C/c3ccccc3)cc1)[C@@H]2CO -2.21%
Cc1noc(C)c1NC(=O)Nc1cccc2c1O[C@H](CN(C)Cc1ccc(Oc3ccccc3)cc1)[C@H](C)CN([C@H](C)CO)C2=O -14.9%
C[C@H](CO)N1C[C@H](C)[C@@H](CN(C)Cc2ccc(Cl)c(Cl)c2)Oc2ccc(NS(=O)(=O)c3ccccc3)cc2CC1=O -21%
COc1ccc(NC(=O)N(C)C[C@@H]2Oc3cc(C#CCC(C)C)ccc3S(=O)(=O)N([C@@H](C)CO)C[C@H]2C)cc1 1.47%
CCCNC(=O)N(C)C[C@@H]1Oc2ncc(Br)cc2C(=O)N([C@H](C)CO)C[C@@H]1C -18.7%
O=C(C1CCOCC1)N1CC2(C1)[C@@H](c1ccccc1)[C@@H](CO)N2CCC(F)(F)F -9.4%
C[C@H](CO)N1C[C@H](C)[C@@H](CN(C)Cc2ccc(Oc3ccccc3)cc2)Oc2c(NC(=O)CCCCCC(=O)Nc3ccccc3N)cccc2C1=O -17.5%
O=S(=O)(c1ccc(F)cc1)N1CCCCN2[C@@H](CO)[C@H](c3ccc(-c4ccccc4F)cc3)[C@@H]2C1 -23.3%
COc1ccc(S(=O)(=O)N(C)C[C@H]2OCCCC[C@H](C)Oc3ccc(NS(=O)(=O)c4ccc(Cl)cc4)cc3C(=O)N([C@H](C)CO)C[C@H]2C)cc1 -2.51%
Cc1noc(C)c1S(=O)(=O)Nc1ccc2c(c1)CC(=O)N([C@H](C)CO)C[C@H](C)[C@H](CN(C)Cc1ccncc1)O2 -7.37%
C[C@@H]1CN([C@@H](C)CO)C(=O)c2cccc(NS(=O)(=O)c3cn(C)cn3)c2O[C@H]1CN(C)Cc1ccc(C(F)(F)F)cc1 -11%
C[C@@H]1CN([C@H](C)CO)S(=O)(=O)c2ccc(C#CC3CC3)cc2O[C@@H]1CN(C)Cc1ccccc1F -18.8%
COc1cccc(S(=O)(=O)N(C)C[C@H]2Oc3cc(C4=CCCC4)ccc3S(=O)(=O)N([C@@H](C)CO)C[C@H]2C)c1 30.6%
